Assay results published in article PMC5700166.
Substitutions are numbered along the chain they refer to.

Key:
Assay in all cases: protein-binding microarray (PBM); PBM: ~300 nM protein, 6 mM HEPES pH 7.8, 80 mM KCl, 0.5 mM EDTA, 0.5 mM EGTA, 6% glycerol, 35 ng/ul poly-dIdC, 1% milk, 1 h, room temperature; Ap Aiptasia and Nv Nematostella (sea anemones) / Co Capsaspora / Aq Amphimedon (sponge) / Dm Drosophila / Hu human; RHD is the Rel homology domain; high values mean tight binding
Settings in all cases: dsDNA, one strand shown
[1] = target: T1, GST-Nv-NF-kB (Ser allele) (Nematostella vectensis, UniProt A7UNT2 2-411)
T1 sequence: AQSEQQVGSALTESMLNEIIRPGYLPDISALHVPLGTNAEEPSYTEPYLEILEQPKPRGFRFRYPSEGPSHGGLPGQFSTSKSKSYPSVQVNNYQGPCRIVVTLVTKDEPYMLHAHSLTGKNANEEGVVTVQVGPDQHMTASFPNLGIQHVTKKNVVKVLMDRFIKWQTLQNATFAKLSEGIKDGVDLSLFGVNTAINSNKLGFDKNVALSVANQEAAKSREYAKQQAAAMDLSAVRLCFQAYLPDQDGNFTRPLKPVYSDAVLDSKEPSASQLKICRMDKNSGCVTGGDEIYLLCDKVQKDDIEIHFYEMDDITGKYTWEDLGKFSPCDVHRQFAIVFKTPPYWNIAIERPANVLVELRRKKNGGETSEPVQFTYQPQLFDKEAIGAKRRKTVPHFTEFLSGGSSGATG

[2] = target: T2, GST-Dm-Relish (Drosophila melanogaster, UniProt Q94527 99-473)
T2 sequence: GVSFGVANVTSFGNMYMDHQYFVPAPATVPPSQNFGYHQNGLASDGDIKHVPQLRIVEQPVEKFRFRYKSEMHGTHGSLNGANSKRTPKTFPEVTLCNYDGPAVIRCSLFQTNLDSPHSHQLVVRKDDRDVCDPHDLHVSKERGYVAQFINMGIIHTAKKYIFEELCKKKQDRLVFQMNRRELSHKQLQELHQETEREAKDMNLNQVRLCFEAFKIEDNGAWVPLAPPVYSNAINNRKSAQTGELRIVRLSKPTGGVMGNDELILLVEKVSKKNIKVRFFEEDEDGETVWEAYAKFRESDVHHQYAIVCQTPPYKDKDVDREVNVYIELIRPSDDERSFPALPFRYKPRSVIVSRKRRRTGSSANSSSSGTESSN

[3] = target: T3, GST-Aq-NF-kB (Amphimedon queenslandica, UniProt A9Y5G7 2-389)
T3 sequence: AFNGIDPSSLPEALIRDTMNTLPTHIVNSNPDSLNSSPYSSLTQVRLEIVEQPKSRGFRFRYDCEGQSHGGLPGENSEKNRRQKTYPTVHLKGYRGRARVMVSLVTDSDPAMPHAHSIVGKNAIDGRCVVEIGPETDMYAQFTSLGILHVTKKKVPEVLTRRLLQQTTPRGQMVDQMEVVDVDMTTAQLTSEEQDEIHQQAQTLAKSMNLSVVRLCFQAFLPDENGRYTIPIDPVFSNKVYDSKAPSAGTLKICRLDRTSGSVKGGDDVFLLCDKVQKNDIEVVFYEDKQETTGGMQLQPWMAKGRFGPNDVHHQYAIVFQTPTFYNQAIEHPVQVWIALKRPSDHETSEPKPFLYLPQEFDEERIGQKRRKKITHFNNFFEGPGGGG

[4] = target: GST-Hu-p50 (Homo sapiens, UniProt P19838 7-356)
Chain of GST-Hu-p50 (P19838 7-356): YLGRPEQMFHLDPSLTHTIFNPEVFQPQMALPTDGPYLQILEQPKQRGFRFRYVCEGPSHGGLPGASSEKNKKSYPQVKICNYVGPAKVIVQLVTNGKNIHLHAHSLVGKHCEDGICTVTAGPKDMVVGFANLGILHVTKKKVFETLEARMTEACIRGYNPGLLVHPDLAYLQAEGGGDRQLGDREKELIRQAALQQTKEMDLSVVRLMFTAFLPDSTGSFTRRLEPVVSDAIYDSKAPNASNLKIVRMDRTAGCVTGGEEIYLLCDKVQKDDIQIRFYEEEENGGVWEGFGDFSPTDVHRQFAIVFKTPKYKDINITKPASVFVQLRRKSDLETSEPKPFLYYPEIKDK

[5] = target: T4, GST-Ap-NF-kB RHD (Exaiptasia pallida (Aiptasia), UniProt A0A913YAJ5 2-422)
T4 sequence: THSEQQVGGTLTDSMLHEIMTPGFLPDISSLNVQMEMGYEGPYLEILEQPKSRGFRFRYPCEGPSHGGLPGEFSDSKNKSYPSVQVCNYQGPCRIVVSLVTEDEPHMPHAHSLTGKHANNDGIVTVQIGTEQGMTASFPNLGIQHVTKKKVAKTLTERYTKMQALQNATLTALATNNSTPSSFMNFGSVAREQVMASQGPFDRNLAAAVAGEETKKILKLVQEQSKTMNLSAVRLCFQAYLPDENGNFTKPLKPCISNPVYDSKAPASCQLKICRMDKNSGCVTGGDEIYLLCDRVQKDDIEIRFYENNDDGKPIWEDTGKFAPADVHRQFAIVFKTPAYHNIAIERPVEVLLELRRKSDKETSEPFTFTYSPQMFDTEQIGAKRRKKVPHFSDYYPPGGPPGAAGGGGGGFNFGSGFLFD

[6] = target: T5, GST-Nv-NF-kB (Cys allele) (Nematostella vectensis, UniProt E5G601 2-411)
T5 sequence: T1 sequence with R21Q, S66C, N207S, Q215E, A217V, K225E, E268A, E399D

Sequence	binding signal [1] [z-score]	binding signal [2] [z-score]	binding signal [3] [z-score]	binding signal [4] [z-score]	binding signal [5] [z-score]	binding signal [6] [z-score]
CCGATTAACATCAAAATTTCCGGTGATGTTAATCGGGTCTTGATTCGCTTGACGCTGCTG	1.02	1.67	3.05	2.46		
CCGATTAACATCAGGGGTCAGTATGATGTTAATCGGGTCTTGATTCGCTTGACGCTGCTG			1.09		1.23	
CCGATTAACATCAGGGCATGCCCTGATGTTAATCGGGTCTTGATTCGCTTGACGCTGCTG			4.01		1.37	1.29
CCGATTAACATCAGGACACTCCCTGATGTTAATCGGGTCTTGATTCGCTTGACGCTGCTG			5.35		1.81	2.51
CCGATTAACATCAAGGTTTTTCCTGATGTTAATCGGGTCTTGATTCGCTTGACGCTGCTG	1.62	3.17	2.97	1.61		
CCGATTAACATCAGGAAATTTACTGATGTTAATCGGGTCTTGATTCGCTTGACGCTGCTG		1.36	1.54	1.51		
CCGATTAACATCAGGAATAACCATGATGTTAATCGGGTCTTGATTCGCTTGACGCTGCTG		1.8	1.32	2.29		
CCGATTAACATCACAAAAAATCCTGATGTTAATCGGGTCTTGATTCGCTTGACGCTGCTG		1.98	1.44	1.98		
CCGATTAACATCACGGAATTTCCTGATGTTAATCGGGTCTTGATTCGCTTGACGCTGCTG		1.89	4.83	1.38		
CCGATTAACATCAGGACTTGCCCTGATGTTAATCGGGTCTTGATTCGCTTGACGCTGCTG			4.8		1.21	1.11
CCGATTAACATCAGGAATTTTTATGATGTTAATCGGGTCTTGATTCGCTTGACGCTGCTG		1.94	1.99	1.39		
CCGATTAACATCAAATTTTCCGGTGATGTTAATCGGGTCTTGATTCGCTTGACGCTGCTG	1.67	1.54	2.04	1.95		
CCGATTAACATCAGGCAGTTCCCTGATGTTAATCGGGTCTTGATTCGCTTGACGCTGCTG	1.25		3.41		1.39	1.3
CCGATTAACATCAGGAAACAACCTGATGTTAATCGGGTCTTGATTCGCTTGACGCTGCTG		1.07	2.89	1.61		
CCGATTAACATCATAGTCCCATGTGATGTTAATCGGGTCTTGATTCGCTTGACGCTGCTG			2.36		2.47	2.41
CCGATTAACATCAGGAGCTTCCCTGATGTTAATCGGGTCTTGATTCGCTTGACGCTGCTG			3.47		1.1	1.03
CCGATTAACATCAACGGGTCCCTTGATGTTAATCGGGTCTTGATTCGCTTGACGCTGCTG			2.73		2.6	1.84
CCGATTAACATCAAGCCTGTCCCTGATGTTAATCGGGTCTTGATTCGCTTGACGCTGCTG			1.77		2.01	1.27
CCGATTAACATCATGGGGCATGCTGATGTTAATCGGGTCTTGATTCGCTTGACGCTGCTG			1.06		1.18	
CCGATTAACATCAGTCCCTAAGCTGATGTTAATCGGGTCTTGATTCGCTTGACGCTGCTG			4.16		1.75	3.07
CCGATTAACATCAGGAACGTCCCTGATGTTAATCGGGTCTTGATTCGCTTGACGCTGCTG			5.01		3.25	3.14
CCGATTAACATCAGGCATGCCCCTGATGTTAATCGGGTCTTGATTCGCTTGACGCTGCTG			4.39		2.6	1.59
